# Test results published in the supplement of paper PMC10849652.
# The full data set covers some 7,900 targets. This sample favours those with a hit. About 0.6% of all pairs of compound and target were hits. A number with no mark means an inactive call.
# Key:
# Assay in all cases: log2 fold change, soluble protein after heating vs DMSO (PISA); higher = thermal stabilisation; K562 cells, 10 uM, 30 min; active = over 0.2 and 3.5 SD of the protein, either way, in both replicates (recomputed)
# saracatinib = compound: CN1CCN(CCOc2cc(OC3CCOCC3)c3c(Nc4c(Cl)ccc5c4OCO5)ncnc3c2)CC1 [saracatinib]
# In short: (§1)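 K562 cells at 2×10^6 cells/mL were exposed to 10 μM compound for 30 min, then aliquots were heated for 3 min across 48°C-58°C, pooled, and extracted in PBS containing 0.5% NP-40 at 4°C. The supernatant after 21,000xg for 90 min was taken as soluble protein and measured by TMTpro 16plex LC-MS/MS with channel sums equalised. Thermal stability is reported relative to control samples, with values from duplicates. Fold changes are given on a log2 scale.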
# sotrastaurin = compound: CN1CCN(c2nc(C3=C(c4c[nH]c5ccccc45)C(=O)NC3=O)c3ccccc3n2)CC1 [sotrastaurin]
# In short: as §1
# alvocidib = compound: CN1CC[C@H](c2c(O)cc(O)c3c(=O)cc(-c4ccccc4Cl)oc23)[C@H](O)C1 [alvocidib]
# In short: as §1
# Tubastatin A = compound: CN1CCc2c(c3ccccc3n2Cc2ccc(C(=O)NO)cc2)C1 [Tubastatin A]
# In short: as §1
# [1] = compound: CNC(=O)C1=CC=CC=C1NC2=NC(=NC=C2Cl)NC3=C(C=C(C=C3)N4CCOCC4)OC
# In short: as §1
# defactinib = compound: CNC(=O)c1ccc(Nc2ncc(C(F)(F)F)c(NCc3nccnc3N(C)S(C)(=O)=O)n2)cc1 [defactinib]
# In short: as §1
# rucaparib = compound: CNCc1ccc(-c2[nH]c3cc(F)cc4c3c2CCNC4=O)cc1 [rucaparib]
# In short: as §1
# [2] = compound: CNc1nc(-c2ccc3c(N)n[nH]c3c2)cc(N2C[C@@H](C(=O)NC3CCCCC3)CC[C@H]2C)n1
# In short: as §1
# encorafenib = compound: COC(=O)N[C@@H](C)CNc1nccc(-c2cn(C(C)C)nc2-c2cc(Cl)cc(NS(C)(=O)=O)c2F)n1 [encorafenib]
# In short: as §1
# [3] = compound: COC(=O)[C@H](CCSC)NC(=O)C1=C(C=C(C=C1)NC[C@H](CS)N)C2=CC=CC=C2
# In short: as §1
# [4] = compound: COC1=CC=C(C=C1)CN2C=CC3=C2C=C(C=C3)C(=O)NO
# In short: as §1
# filanesib = compound: CON(C)C(=O)N1N=C(c2cc(F)ccc2F)S[C@@]1(CCCN)c1ccccc1 [filanesib]
# In short: as §1
# zotarolimus = compound: CO[C@H]1C[C@@H]2CC[C@@H](C)[C@@](O)(O2)C(=O)C(=O)N2CCCC[C@H]2C(=O)O[C@H]([C@H](C)C[C@@H]2CC[C@H](n3cnnn3)[C@H](OC)C2)CC(=O)[C@H](C)/C=C(\C)[C@@H](O)[C@@H](OC)C(=O)[C@H](C)C[C@H](C)/C=C/C=C/C=C/1C [zotarolimus]
# In short: as §1
# idasanutlin = compound: COc1cc(C(=O)O)ccc1NC(=O)[C@@H]1N[C@@H](CC(C)(C)C)[C@](C#N)(c2ccc(Cl)cc2F)[C@H]1c1cccc(Cl)c1F [idasanutlin]
# In short: as §1
# alisertib = compound: COc1cc(Nc2ncc3c(n2)-c2ccc(Cl)cc2C(c2c(F)cccc2OC)=NC3)ccc1C(=O)O [alisertib]
# In short: as §1
# [5] = compound: COc1cc2nc(-c3cc(F)ccc3O)nc(N[C@@H]3CNC[C@H]3C(C)(C)O)c2cc1OC
# In short: as §1
# gefitinib = compound: COc1cc2ncnc(Nc3ccc(F)c(Cl)c3)c2cc1OCCCN1CCOCC1 [gefitinib]
# In short: as §1
# [6] = compound: COc1cccc2cc(-c3nc([C@H]4CC[C@H](C(=O)O)CC4)n4ncnc(N)c34)[nH]c12
# In short: as §1
# lapatinib = compound: CS(=O)(=O)CCNCc1ccc(-c2ccc3ncnc(Nc4ccc(OCc5cccc(F)c5)c(Cl)c4)c3c2)o1 [lapatinib]
# In short: as §1
# pictilisib = compound: CS(=O)(=O)N1CCN(Cc2cc3nc(-c4cccc5[nH]ncc45)nc(N4CCOCC4)c3s2)CC1 [pictilisib]
# In short: as §1
# Sequence of UniProt P34913 (P34913 whole entry, looked up): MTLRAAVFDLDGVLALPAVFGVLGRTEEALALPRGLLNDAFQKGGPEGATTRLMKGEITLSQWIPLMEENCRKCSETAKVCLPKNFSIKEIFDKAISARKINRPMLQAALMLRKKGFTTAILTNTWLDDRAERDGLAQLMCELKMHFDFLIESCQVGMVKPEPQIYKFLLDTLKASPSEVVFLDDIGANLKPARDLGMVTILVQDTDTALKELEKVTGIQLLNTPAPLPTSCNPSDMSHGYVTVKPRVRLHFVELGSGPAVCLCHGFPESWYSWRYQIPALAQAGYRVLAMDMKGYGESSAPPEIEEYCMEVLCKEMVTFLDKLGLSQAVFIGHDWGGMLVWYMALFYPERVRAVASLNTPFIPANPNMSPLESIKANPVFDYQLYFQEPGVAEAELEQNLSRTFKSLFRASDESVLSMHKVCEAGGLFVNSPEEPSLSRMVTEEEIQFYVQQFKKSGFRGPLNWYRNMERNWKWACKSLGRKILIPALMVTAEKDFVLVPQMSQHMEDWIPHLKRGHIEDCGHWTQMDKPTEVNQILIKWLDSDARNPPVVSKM
# Sequence of UniProt Q9UK59 (Q9UK59 whole entry, looked up): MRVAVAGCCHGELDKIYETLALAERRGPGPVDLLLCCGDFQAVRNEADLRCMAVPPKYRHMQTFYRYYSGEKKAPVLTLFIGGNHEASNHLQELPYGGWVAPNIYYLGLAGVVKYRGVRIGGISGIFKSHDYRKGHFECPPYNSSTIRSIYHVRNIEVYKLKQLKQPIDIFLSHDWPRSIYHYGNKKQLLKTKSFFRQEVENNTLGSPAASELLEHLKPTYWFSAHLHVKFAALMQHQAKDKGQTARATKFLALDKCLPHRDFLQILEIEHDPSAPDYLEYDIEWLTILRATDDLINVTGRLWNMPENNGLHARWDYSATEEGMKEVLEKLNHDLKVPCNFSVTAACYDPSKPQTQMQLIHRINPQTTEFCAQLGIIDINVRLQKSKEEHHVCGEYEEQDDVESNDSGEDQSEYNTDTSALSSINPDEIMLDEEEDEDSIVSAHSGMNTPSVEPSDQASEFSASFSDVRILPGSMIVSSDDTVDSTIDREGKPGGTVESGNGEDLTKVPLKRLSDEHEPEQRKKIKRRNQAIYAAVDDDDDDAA
# Sequence of UniProt Q9NV06 (Q9NV06 whole entry, looked up): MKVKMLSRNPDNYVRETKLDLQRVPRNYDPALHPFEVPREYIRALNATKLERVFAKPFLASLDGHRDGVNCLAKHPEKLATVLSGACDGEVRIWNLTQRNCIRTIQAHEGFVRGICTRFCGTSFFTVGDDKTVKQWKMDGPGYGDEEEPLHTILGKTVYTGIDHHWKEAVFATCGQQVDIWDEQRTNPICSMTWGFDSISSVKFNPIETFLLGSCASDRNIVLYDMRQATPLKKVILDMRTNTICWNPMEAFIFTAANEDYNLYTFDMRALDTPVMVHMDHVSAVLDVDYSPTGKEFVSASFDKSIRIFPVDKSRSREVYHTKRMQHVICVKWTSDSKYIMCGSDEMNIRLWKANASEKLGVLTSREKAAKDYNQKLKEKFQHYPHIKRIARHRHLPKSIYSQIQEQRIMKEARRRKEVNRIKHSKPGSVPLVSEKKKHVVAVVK
# Sequence of UniProt P26641 (P26641 whole entry, looked up): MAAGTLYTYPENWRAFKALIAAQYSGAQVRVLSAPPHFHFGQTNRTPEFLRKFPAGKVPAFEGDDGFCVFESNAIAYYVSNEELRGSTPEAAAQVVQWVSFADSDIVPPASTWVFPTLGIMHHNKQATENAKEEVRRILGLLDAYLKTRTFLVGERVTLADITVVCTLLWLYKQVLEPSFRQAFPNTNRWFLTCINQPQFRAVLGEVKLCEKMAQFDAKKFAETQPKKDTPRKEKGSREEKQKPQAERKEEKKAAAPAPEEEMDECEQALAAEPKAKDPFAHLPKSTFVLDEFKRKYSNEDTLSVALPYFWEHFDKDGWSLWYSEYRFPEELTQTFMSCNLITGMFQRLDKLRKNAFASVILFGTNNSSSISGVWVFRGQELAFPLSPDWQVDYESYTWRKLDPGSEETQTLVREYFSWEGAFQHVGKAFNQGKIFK
# Sequence of UniProt O60231 (O60231 whole entry, looked up): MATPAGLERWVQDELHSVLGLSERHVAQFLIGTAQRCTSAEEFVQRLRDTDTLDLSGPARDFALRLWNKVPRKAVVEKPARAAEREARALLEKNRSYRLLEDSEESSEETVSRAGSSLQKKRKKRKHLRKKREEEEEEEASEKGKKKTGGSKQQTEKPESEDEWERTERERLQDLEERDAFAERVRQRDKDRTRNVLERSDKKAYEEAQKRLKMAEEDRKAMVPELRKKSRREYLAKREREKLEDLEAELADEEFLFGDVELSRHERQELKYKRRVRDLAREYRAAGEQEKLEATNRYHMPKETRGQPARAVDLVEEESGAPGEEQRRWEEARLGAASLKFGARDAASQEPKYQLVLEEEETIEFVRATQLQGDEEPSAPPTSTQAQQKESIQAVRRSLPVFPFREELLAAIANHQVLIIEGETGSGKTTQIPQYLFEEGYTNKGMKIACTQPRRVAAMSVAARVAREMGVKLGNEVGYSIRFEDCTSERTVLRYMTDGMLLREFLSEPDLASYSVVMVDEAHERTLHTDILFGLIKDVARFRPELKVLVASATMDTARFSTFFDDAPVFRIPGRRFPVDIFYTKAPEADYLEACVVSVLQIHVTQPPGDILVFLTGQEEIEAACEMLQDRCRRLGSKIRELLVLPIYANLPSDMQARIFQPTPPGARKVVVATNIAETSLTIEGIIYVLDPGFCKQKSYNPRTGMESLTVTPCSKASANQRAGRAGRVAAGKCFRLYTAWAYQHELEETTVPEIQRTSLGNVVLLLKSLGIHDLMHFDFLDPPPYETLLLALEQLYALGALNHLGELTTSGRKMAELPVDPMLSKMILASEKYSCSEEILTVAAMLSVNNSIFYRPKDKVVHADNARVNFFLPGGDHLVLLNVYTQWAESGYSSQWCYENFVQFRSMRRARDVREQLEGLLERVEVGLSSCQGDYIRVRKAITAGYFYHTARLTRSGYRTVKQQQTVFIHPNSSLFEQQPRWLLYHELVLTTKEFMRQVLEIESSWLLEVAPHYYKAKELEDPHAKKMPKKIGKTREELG
# Sequence of UniProt Q9NX74 (Q9NX74 whole entry, looked up): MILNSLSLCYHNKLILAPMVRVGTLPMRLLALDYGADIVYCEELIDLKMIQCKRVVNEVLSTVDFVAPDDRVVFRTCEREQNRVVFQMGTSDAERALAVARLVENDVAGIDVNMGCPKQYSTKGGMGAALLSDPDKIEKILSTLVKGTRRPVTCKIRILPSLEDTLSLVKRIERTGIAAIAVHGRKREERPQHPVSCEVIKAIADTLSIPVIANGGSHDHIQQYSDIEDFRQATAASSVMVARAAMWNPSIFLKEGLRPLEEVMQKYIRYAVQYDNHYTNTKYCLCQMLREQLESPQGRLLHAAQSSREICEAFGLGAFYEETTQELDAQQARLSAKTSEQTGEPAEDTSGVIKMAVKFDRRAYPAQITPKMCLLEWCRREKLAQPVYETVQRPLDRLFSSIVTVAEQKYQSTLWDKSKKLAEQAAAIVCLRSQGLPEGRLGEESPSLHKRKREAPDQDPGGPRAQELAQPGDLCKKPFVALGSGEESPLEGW
# Sequence of UniProt Q96E09 (Q96E09 whole entry, looked up): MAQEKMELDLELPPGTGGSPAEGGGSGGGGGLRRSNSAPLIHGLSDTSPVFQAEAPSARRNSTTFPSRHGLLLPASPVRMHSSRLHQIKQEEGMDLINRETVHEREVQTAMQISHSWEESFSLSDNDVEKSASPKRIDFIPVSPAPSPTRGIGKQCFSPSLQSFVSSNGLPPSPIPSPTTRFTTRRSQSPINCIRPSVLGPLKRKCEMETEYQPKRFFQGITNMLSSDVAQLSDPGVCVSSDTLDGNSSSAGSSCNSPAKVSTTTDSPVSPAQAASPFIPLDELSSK
# Sequence of UniProt Q9BSJ8 (Q9BSJ8 whole entry, looked up): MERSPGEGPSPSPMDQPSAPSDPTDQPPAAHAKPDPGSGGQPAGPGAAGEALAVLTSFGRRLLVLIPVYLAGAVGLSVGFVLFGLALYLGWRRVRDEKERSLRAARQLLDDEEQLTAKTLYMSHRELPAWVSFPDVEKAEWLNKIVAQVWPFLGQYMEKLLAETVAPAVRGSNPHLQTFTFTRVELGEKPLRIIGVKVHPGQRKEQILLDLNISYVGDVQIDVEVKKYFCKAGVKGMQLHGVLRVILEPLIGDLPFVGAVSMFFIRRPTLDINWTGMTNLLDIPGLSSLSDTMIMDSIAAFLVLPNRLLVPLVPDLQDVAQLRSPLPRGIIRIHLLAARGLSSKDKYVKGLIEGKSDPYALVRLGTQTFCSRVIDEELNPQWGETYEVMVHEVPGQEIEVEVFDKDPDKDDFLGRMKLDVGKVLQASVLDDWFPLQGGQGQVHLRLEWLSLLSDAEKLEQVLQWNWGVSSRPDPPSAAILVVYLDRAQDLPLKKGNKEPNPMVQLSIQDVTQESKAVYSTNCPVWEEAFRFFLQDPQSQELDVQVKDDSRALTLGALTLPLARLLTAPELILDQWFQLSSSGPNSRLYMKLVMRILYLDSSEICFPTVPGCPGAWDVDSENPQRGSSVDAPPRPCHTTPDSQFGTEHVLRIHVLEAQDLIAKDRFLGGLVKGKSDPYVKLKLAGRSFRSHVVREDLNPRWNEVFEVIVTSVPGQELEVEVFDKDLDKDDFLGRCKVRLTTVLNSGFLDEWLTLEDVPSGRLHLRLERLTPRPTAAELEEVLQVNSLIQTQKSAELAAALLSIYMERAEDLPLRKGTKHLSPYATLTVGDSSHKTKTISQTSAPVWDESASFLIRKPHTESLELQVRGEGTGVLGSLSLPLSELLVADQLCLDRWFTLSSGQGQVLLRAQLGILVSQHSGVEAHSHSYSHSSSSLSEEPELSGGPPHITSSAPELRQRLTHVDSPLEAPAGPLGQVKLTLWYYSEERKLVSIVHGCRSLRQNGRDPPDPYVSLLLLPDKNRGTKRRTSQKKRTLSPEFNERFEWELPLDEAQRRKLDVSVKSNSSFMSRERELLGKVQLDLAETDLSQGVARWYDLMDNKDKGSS
Target,log2 fold change (saracatinib),log2 fold change (sotrastaurin),log2 fold change (alvocidib),log2 fold change (Tubastatin A),log2 fold change [1],log2 fold change (defactinib),log2 fold change (rucaparib),log2 fold change [2],log2 fold change (encorafenib),log2 fold change [3],log2 fold change [4],log2 fold change (filanesib),log2 fold change (zotarolimus),log2 fold change (idasanutlin),log2 fold change (alisertib),log2 fold change [5],log2 fold change (gefitinib),log2 fold change [6],log2 fold change (lapatinib),log2 fold change (pictilisib)
EIF4E2 (UniProt O60573),-0.229,-0.288,-0.052,0.07,-0.026,-0.001,0.126,0.008,-0.013,-0.013,-0.062,-0.089,0.058,0.024,0.059,-0.043,0.043,-0.251,0.033,
EEF1G isoform 2 (UniProt P26641),-0.012,-0.041,-0.044,-0.008,0.075,-0.051,0.045,0.02,0.076,-0.047,-0.017,0.012,0.027,-0.014,-0.046,-0.016,0.018,-0.083,0.041,-0.06
DDOST (UniProt P39656),-0.015,-0.03,0.013,0.021,0.008,0.042,-0.029,-0.005,0.059,-0.002,-0.068,-0.009,0.036,0.013,-0.065,0.003,-0.019,0.012,0.019,-0.04
ESYT1 isoform 2 (UniProt Q9BSJ8),-0.148,-0.208,-0.05,0.031,-0.034,-0.043,0.154,0.099,0.175,-0.099,0.042,0.013,0.08,0.08,-0.094,0.008,0.053,-0.122,0.089,-0.038
DBR1 (UniProt Q9UK59),0.048,0.019,-0.002,-0.012,-0.033,-0.012,-0.007,-0.004,-0.012,-0.011,0.051,0.036,-0.003,0.015,-0.018,0.017,-0.049,0.054,-0.021,-0.064
DHX16 (UniProt O60231),0.024,-0.037,-0.045,-0.001,-0.042,-0.035,-0.027,0.028,0.019,-0.013,0.008,0.096,0.023,-0.03,-0.079,0.028,0.043,0.04,0.02,-0.012
DCAF13 (UniProt Q9NV06),-0.027,0.001,0.214,0.094,0.074,0.165,0.19,0.045,0.07,0.029,-0.083,0.333,-0.01,0.17,-0.067,-0.047,-0.063,-0.112,0.083,-0.103
EXOC6 (UniProt Q8TAG9),-0.02,-0.153,-0.151,0.042,0.075,-0.061,0.025,-0.015,0.013,0.009,-0.021,0.017,0.151,-0.058,-0.013,0.119,-0.037,-0.101,-0.052,-0.003
CTSV (UniProt O60911),-0.049,0.195,0.012,0.016,0.048,0.011,-0.056,0.062,0,0.02,-0.006,-0.112,-0.011,-0.036,-0.042,-0.002,0.056,0.141,-0.064,0.135
EEF1A1 (UniProt P68104),0.093,-0.082,-0.885 (active),-0.096,0.007,-0.079,0.146,0.102,-0.009,-0.059,0.081,-0.119,0.182,-0.086,-0.347,-0.216,-0.029,-0.034,0.1,
DNTTIP2 (UniProt Q5QJE6),-0.038,-0.104,-0.007,0.145,0.011,-0.131,0.171,0.03,0.067,0.121,-0.095,0.217,0.061,0.267,-0.072,-0.09,-0.014,-0.002,0,0.008
DSN1 (UniProt Q9H410),0.032,-0.042,-0.164,0.082,-0.031,-0.146,0.076,0.016,0.02,0.029,0.032,0.048,0.114,-0.013,0.018,-0.017,0.113,-0.23,-0.028,
EPHX2 (UniProt P34913),-0.009,0.172,-0.023,0.003,-0.022,-0.002,0.002,0.216,0.003,-0.011,-0.019,-0.096,-0.017,-0.089,-0.053,-0.009,0,0.055,-0.041,0.062
DUS2 (UniProt Q9NX74),0.112,-0.098,-0.041,0.041,-0.048,-0.093,0.042,-0.113,0.09,-0.02,-0.02,-0.014,-0.041,-0.004,-0.075,0.059,0.04,-0.11,0.043,-0.128
FAM122A (UniProt Q96E09),-0.005,-0.027,0,0.096,-0.09,-0.018,0.015,0.017,-0.016,0.056,-0.05,-0.004,-0.038,0.017,-0.068,-0.053,0.019,0.005,0.018,0.092
DCAF16 (UniProt Q9NXF7),-0.052,-0.036,-0.082,-0.006,0.084,-0.054,0.033,-0.05,0.004,-0.041,0.065,0.077,0.035,0.037,-0.07,0.021,0.022,0,-0.168,0.132
